Results on eleven molecules are retold here after PubChem BioAssay AID1508625 (Wald Lab, School of Medicine, Case Western Reserve …, 2021).

The nature of the assay: small molecules boosting NK-mediated OVCAR3 lysis – imaging, primary NK cells, calcein-AM imaging, primary screen (AID 1508625).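 Also: compound given to NK cells 16 h before adding targets at 1.5 to 1 ratio.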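 As to z-score: more negative robust z means stronger NK killing of tumor cells.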 Conditions: OVCAR3 lysis by primary NK cells, at 5 µM; z-score: measured here: robust Z-score, single-point normalisation.

Regarding `c1nc(N2CCCCCC2)c2[nH]cnc2n1`, the corrected activity, negative = more killing was -0.464% and the z-score was -0.115.
As for `O=C(c1cccc(NS(=O)(=O)Cc2ccccc2)c1)N1CCOCC1`, the corrected activity, negative = more killing is -1.7% and the z-score is -0.945.
The corresponding values for `N#Cc1c2c(c(-n3ccnc3)n3c1nc1ccccc13)CCC2` are -2.49% and -0.772.
With `O=C(Nc1ccc(Br)cc1)C1CCN(S(=O)(=O)c2cccc3nonc23)CC1`, the corrected activity, negative = more killing is -3.15% and the z-score was -0.893.
On to `CCCOc1ccc(C(=O)Nc2ccc3nn(-c4ccc(OCC)cc4)nc3c2)cc1`, for which the corrected activity, negative = more killing is -3.37% and the z-score was -1.2.
Regarding `O=[N+]([O-])c1cccc(CN2CCN3CCCC3C2C2CCCCC2)c1` (configuration not stated), the corrected activity, negative = more killing was 0.41% and the z-score was 0.179.
`Cc1sc2nc(SCC(=O)Nc3ccc(N(C)C)cc3)[nH]c(=O)c2c1C`: the corrected activity, negative = more killing is -4.5% and the z-score is -2.5.
Consider `COc1ccc(C=NNC(=O)c2cc(C34CC5CC(CC(C5)C3)C4)[nH]n2)cc1O`, for which the corrected activity, negative = more killing is 0.0734% and the z-score was 0.0321.
In the case of `Cc1c(C(=O)NCc2ccc(F)cc2)sc2ncn(Cc3ccccc3Cl)c(=O)c12`, the corrected activity, negative = more killing is -2.74% and the z-score is -0.998.
On to `COc1ccc(NC(=O)NCCc2ccncc2)cc1`, for which the corrected activity, negative = more killing is 0.111% and the z-score is 0.0619.
Take `Cc1nn2c(N)cc(-c3ccccc3)nc2c1-c1ccccc1`: the corrected activity, negative = more killing was -0.835% and the z-score is -0.365.
